Data taken from PubChem BioAssay (Tox21).
“And” between values parts separate entries of the source, which are not always exact repeats. Identical values can stand only once. Results filed as inconclusive are left out. The source made the active and inactive calls. Unless noted, calls follow the shape of the dose curve; as a rule, active = well fitted curve in the direction sought with a large enough effect in the repeat runs; inconclusive = weak or mixed curves; inactive = no such curve, though single readings can be large; an effect the other way counts as inactive or inconclusive.

Columns and labels:
[1] = qHTS assay to identify small molecule antagonists of the estrogen related receptor (ERR) signaling pathway from Tox21 library - cell viability counter screen (AID 1224834); also: nearly all actives have a fitted effect of over 30% in size
Outline: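 In this quantitative HTS format, ERR cells receive compounds in DMSO and are incubated for 17.5 h at 37 C. Live-cell protease activity is then detected with CellTiter-Fluor.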

[2] = target: Luciferin 4-monooxygenase (Photinus pyralis) (UniProt P08659); test: qHTS assay to identify small molecule inhibitors of firefly luciferase (AID 1224835); also: nearly all actives have a fitted effect of over 25% in size; also: potency is read from the fitted curve at half-maximal effect
Chain of Luciferin 4-monooxygenase (Photinus pyralis) (P08659 whole entry, looked up): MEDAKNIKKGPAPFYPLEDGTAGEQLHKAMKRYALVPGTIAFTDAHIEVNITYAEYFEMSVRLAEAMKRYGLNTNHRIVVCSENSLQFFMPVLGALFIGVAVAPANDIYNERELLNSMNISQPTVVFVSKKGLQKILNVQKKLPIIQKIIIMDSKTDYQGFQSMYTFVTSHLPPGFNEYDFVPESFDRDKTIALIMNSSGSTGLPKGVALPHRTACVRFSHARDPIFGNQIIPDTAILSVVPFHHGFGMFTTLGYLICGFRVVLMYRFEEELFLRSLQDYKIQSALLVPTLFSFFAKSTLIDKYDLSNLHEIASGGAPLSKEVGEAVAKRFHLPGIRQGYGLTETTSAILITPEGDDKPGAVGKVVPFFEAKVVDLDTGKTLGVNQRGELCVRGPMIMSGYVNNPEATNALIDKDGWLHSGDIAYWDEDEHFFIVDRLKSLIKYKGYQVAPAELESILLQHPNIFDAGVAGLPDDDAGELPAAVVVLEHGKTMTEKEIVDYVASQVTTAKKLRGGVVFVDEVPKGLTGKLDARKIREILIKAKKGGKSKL
Outline: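 Quantitative HTS format; KM concentrations of both substrates. Purified P. pyralis FLuc activity quantified from luminescence images.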

[3] = qHTS assay to identify small molecule agonists of the constitutive androstane receptor (CAR) signaling pathway - cell viability counter screen (AID 1224836); also: nearly all actives have a fitted effect of over 45% in size
Outline: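 23 h treatment, 37 C, 5% CO2. Cell line: HepG2 stably expressing hCAR with a CYP2B6-2.2kb construct. Co-treatment: PK11195, 0.75 uM final. Read-out: CellTiter-Fluor fluorescence intensity.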

[4] = qHTS assay to identify small molecule antagonists of the constitutive androstane receptor (CAR) signaling pathway - cell viability counter screen (AID 1224837); also: nearly all actives have a fitted effect of over 45% in size
Outline: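 In quantitative HTS format, compounds at 15 concentrations were applied to HepG2 cells double-transfected with hCAR and CYP2B6-2.2kb under 50 nM CITCO stimulation; live-cell protease activity was read after 23 hr via CellTiter-Fluor.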

[5] = target: Nuclear receptor subfamily 1 group I member 3 (Homo sapiens) (UniProt Q14994); test: qHTS assay to identify small molecule antagonists of the constitutive androstane receptor (CAR) signaling pathway (AID 1224838); also: nearly all actives have a fitted effect of over 40% in size
Chain of Nuclear receptor subfamily 1 group I member 3 (Homo sapiens) (Q14994 whole entry, looked up): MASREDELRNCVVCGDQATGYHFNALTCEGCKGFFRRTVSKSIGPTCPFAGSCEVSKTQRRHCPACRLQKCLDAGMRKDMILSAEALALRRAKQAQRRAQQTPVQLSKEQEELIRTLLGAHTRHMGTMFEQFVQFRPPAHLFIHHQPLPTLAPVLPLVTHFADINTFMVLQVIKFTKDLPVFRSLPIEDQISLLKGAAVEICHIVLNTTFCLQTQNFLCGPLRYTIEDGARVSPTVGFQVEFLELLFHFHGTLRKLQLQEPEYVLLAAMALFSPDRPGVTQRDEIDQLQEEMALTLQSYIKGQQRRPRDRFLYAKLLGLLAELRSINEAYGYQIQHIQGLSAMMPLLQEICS
Outline: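 CITCO-stimulated (50 nM final) HepG2 cells stably transfected with hCAR and CYP2B6-2.2kb luciferase were exposed to compounds at 15 concentrations for 24 h at 37 C/5% CO2. A luciferase reagent was added and luminescence recorded after 30 min.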

[6] = target: Nuclear receptor subfamily 1 group I member 3 (Homo sapiens) (UniProt Q14994); test: qHTS assay to identify small molecule agonists of the constitutive androstane receptor (CAR) signaling pathway (AID 1224839); also: nearly all actives have a fitted effect of over 15% in size; also: potency is read from the fitted curve at half-maximal effect;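 as to activation: HepG2 cells stably carrying human CAR and a CYP2B6 luciferase reporter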
Outline: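 Compounds tested at 15 concentrations on HepG2 cells stably harbouring hCAR and CYP2B6-2.2kb reporter constructs, co-treated with PK11195 (0.75 uM final), 24 h at 37 C; luminescent reporter signal quantified.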

[7] = qHTS assay to identify small molecule antagonists of the estrogen related receptor signaling pathway with the pleiotropic PPARgamma coactivator (PGC) from Tox21 10K library - cell viability counter screen (AID 1224840; active = well fitted cell-killing curve with a large enough effect in the repeat runs, not every such curve was filed as active; also: nearly all actives have a fitted effect of over 40% in size)
Outline: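 Viability counter screen, PGC/ERR cells: 17.5 h compound exposure at 37 C, CellTiter-Fluor fluorescence endpoint.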

[8] = qHTS assay to identify small molecule antagonists of the estrogen related receptor signaling pathway with the pleiotropic PPARgamma coactivator (PGC) from Tox21 10K library (AID 1224841; call rule not given here; also: actives are mostly falling curves and most rising ones were filed inactive; nearly all actives have a fitted effect of over 50% in size)
Outline: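 In the PGC/ERR line, DMSO solutions of test chemicals are pin-delivered to 2,000 cells/well six hours after dispensing. Following eighteen hours' incubation, One-Glo reagent is added and luminescence recorded.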

[9] = qHTS assay to identify small molecule agonists of the estrogen related receptor signaling pathway with the pleiotropic PPARgamma coactivator (PGC) from Tox21 10K library (AID 1224842); also: nearly all actives have a fitted effect of over 15% in size; also: potency is read from the fitted curve at half-maximal effect
Outline: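 PGC/ERR reporter cells (NTP line) were seeded 2,000 per well, rested 6 h at 37 C/5% CO2, then pin-dosed with compounds in DMSO for 18 h at 37 C; luciferase read by One-Glo luminescence after 30 min at room temperature.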

[10] = qHTS assay to identify small molecule agonists of the hypoxia (HIF-1) signaling pathway - cell viability counter screen (AID 1224844; calls by dose curve; also: nearly all actives have a fitted effect of over 50% in size; also: potency is read from the fitted curve at half-maximal effect)
Outline: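 Same wells as the HIF-1 reporter screen; ME-180 cells carrying HRE-bla, 17 hr treatment at 37C; CellTiter-Glo luminescence read after 30 min at room temperature.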

[11] = qHTS assay to identify small molecule agonists of H2AX (AID 1224845; active = well fitted activation curve with a large enough effect in the signal ratio in the repeat runs, not every such curve was filed as active; the % refers to the signal ratio)
Outline: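 Wild-type CHO-K1 cells plated overnight, then exposed 3 hr at 37C to compounds at 15 concentrations (0.76% DMSO). Lysed, then HTRF anti-pH2AX(S139)-cryptate/anti-H2AX-d2 detection after 24 hr at room temperature; emissions 665 and 620 nm.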

[12] = qHTS assay to identify small molecule agonists of the hypoxia (HIF-1) signaling pathway (AID 1224846; active = well fitted activation curve with a large enough effect in the signal ratio in the repeat runs, not every such curve was filed as active; the % refers to the signal ratio)
Outline: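 In ME-180 cells bearing an HRE-bla construct, 17 h treatment with DMSO-dissolved compounds at 37C was followed by CCF4-AM loading to quantify reporter induction.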

[13] = qHTS assay to identify small molecule agonists of H2AX - cell viability counter screen (AID 1224847; calls by dose curve; also: nearly all actives have a fitted effect of over 30% in size; also: potency is read from the fitted curve at half-maximal effect)
Outline: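 Compounds tested at 15 concentrations were incubated 3 hr at 37C with wild-type CHO-K1 cells; cellular ATP-based luminescence (CellTiter-Glo) indicated viability.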

[14] = qHTS assay to identify small molecule antagonists of the estrogen related receptor (ERR) signaling pathway from Tox21 library (AID 1224848); also: nearly all actives have a fitted effect of over 50% in size
Outline: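 First, 2,000 ERR cells per well were plated and held 6 h at 37 C/5% CO2. Next, compounds in DMSO were pinned in and left 18 h at 37 C. Finally, ONE-Glo was added and luminescence read after 30 min at room temperature.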

[15] = qHTS assay to identify small molecule agonists of the estrogen related receptor (ERR) signaling pathway from Tox21 library (AID 1224849; calls by dose curve; also: nearly all actives have a fitted effect of over 15% in size); settings: ERR reporter cell line, ONE-Glo luciferase, 18 h
Outline: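 Reporter cells (ERR, NTP source) treated with Tox21 10K compounds 18 h, 37 C. Readout: ONE-Glo luminescence, 30 min RT.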

[16] = qHTS RealTime-Glo MT Cell Viability Assay in HepG2 cells - 24 hour (AID 1224867); also: nearly all actives have a fitted effect of over 50% in size
Outline: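 HepG2 cells (600/well) were dispensed with RealTime-Glo reagents, incubated 5 h at 37 °C, then treated with compounds in DMSO for up to 40 h. Nonlytic NanoLuc luminescence reflecting viable cells was read at each stated time point.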

[17] = qHTS RealTime-Glo MT Cell Viability Assay in HEK293 cells - 32 hour (AID 1224868)
Outline: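 HEK293 cells seeded with NanoLuc/prosubstrate reagent, rested 5 h at 37 C, then dosed and kept at 37 C up to 40 h. Nonlytic real-time luminescence from viable cells read at 0, 8, 16, 24, 32 and 40 h.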

[18] = A CellTox Green Cytotoxicity Assay to monitor cytotoxicity in HEK293 cells - 0 hour (AID 1224869); also: nearly all actives have a fitted effect of over 50% in size
Outline: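 Homogeneous no-lysis format: HEK293 cell suspension mixed with CellTox Green reagent, seeded, incubated 5 h at 37 C/5% CO2, then dosed by pintool with compound in DMSO.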

[19] = qHTS RealTime-Glo MT Cell Viability Assay in HepG2 cells - 40 hour (AID 1224870); also: nearly all actives have a fitted effect of over 50% in size
Outline: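 HepG2 cells mixed with RealTime-Glo MT reagents (NanoLuc plus cell-permeant prosubstrate) were seeded at 600 cells/well, incubated 5 h at 37 C/5% CO2, then pinned with compounds in DMSO; nonlytic luminescence tracked viability during 40 h treatment.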

[20] = target: Thyrotropin receptor (Homo sapiens) (UniProt P16473); test: qHTS assay to identify small molecule agonists of the thyroid stimulating hormone receptor (TSHR) signaling pathway (AID 1224843; calls by dose curve; also: nearly all actives have a fitted effect of over 45% in size)
Chain of Thyrotropin receptor (Homo sapiens) (P16473 whole entry, looked up): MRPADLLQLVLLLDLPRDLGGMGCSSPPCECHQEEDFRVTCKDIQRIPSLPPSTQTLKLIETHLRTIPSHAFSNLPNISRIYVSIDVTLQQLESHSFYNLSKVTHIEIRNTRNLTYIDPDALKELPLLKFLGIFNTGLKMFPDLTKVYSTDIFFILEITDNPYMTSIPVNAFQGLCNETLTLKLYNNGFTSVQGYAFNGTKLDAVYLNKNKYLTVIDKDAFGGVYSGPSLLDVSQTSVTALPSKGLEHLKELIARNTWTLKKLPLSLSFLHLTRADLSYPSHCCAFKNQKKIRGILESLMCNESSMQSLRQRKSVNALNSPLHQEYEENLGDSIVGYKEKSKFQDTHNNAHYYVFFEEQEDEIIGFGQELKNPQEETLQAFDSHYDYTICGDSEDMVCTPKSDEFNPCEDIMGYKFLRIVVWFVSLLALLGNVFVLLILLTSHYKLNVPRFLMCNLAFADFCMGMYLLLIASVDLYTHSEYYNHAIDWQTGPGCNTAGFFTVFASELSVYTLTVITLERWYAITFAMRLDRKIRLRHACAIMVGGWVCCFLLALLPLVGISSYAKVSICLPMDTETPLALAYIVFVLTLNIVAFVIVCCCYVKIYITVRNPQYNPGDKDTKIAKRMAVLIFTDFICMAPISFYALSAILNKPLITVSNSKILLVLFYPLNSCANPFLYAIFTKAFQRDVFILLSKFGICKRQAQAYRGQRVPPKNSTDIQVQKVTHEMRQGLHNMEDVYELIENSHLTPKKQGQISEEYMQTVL
Outline: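 Compounds are titrated over 15 concentrations, in triplicate, onto TSHR-HEK293 cells seeded at 800/well. Plates sit 30 min at room temperature before cAMP-d2 and anti-cAMP cryptate are added; signal is read after a further hour.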
% is scaled to controls: 0 for no effect and ±100 for the full control effect.

Cc1ccc(O)c(-n2nc3ccccc3n2)c1
inactive: Potency [1] | Potency [3] | Potency [4] | Potency [5] | Potency [7] | Potency [8] | Potency [10] | Potency [11] | outcome [12] | Potency [14] | outcome [16] | Potency [17] | Potency [18] | outcome [19]
active: Potency [2] 2.5 µM and 1.59 µM and 3.09 µM | Potency [6] 24.1 µM and 21.7 µM and 8.41 µM | Potency [9] 27.1 µM and 8.63 µM and 11.9 µM | Potency [13] 100 µM and 89.8 µM | activity change, positive = activation ([15]; at 42.5 µM (top of the series)) 147% | activity change, positive = activation ([15]; at 92.4 µM (top of the series)) 109% and 139%

Cc1c(N(C)CS(=O)(=O)O)c(=O)n(-c2ccccc2)n1C
inactive: Potency [1] | Potency [2] | Potency [3] | Potency [4] | Potency [5] | Potency [6] | Potency [7] | Potency [20] | Potency [10] | Potency [11] | outcome [12] | Potency [13] | outcome [16] | Potency [17] | Potency [18] | outcome [19]

CC(C)CC(C)CC(O)CC(C)C (stereo unspecified)
inactive: Potency [1] | Potency [2] | Potency [3] | Potency [4] | Potency [5] | Potency [6] | Potency [7] | Potency [8] | Potency [9] | Potency [10] | Potency [11] | outcome [12] | Potency [13] | Potency [14] | activity change, positive = activation ([15]; at 92.4 µM (top of the series)) 3.18% and 4.59% | outcome [16] | Potency [17] | Potency [18] | outcome [19]

COc1ccccc1O
inactive: Potency [1] | Potency [2] | Potency [3] | Potency [4] | Potency [5] | Potency [6] | Potency [7] | Potency [20] | Potency [10] | outcome [12] | Potency [13] | outcome [16] | Potency [17] | Potency [18] | outcome [19]

CCCCCCCCCCCCCCCCCC(=O)OCC(O)CO (stereo unspecified)
inactive: Potency [1] | Potency [2] | Potency [3] | Potency [4] | Potency [5] | Potency [6] | Potency [7] | Potency [10] | outcome [12] | Potency [13] | outcome [16] | Potency [17] | Potency [18] | outcome [19]

c1ccc2[nH]c(-c3cscn3)nc2c1
inactive: Potency [1] | Potency [3] | Potency [4] | Potency [5] | Potency [7] | Potency [10] | Potency [11] | outcome [12] | Potency [13] | outcome [16] | Potency [17] | Potency [18]
active: Potency [2] 28.4 µM and 35.6 µM and 17.4 µM | Potency [6] 13.8 µM and 6.11 µM and 7.5 µM

C1CNCCN1
inactive: Potency [1] | Potency [2] | Potency [3] | Potency [4] | Potency [5] | Potency [6] | Potency [7] | Potency [10] | outcome [12] | Potency [13] | outcome [16] | Potency [17] | Potency [18]

CC1=C(/C=C/C(C)=C/C=C/C(C)=C/C(=O)O)C(C)(C)CCC1
inactive: Potency [1] | Potency [3] | Potency [4] | Potency [5] | Potency [7] | Potency [13] | outcome [16] | Potency [17] | Potency [18] | outcome [19]
active: Potency [2] 39.9 µM and 27.5 µM | Potency [6] 27.3 µM and 24.3 µM and 10.6 µM | Potency [10] 49 µM

Cc1c(N(C)C)c(=O)n(-c2ccccc2)n1C
inactive: Potency [1] | Potency [2] | Potency [3] | Potency [4] | Potency [5] | Potency [6] | Potency [7] | Potency [10] | Potency [13] | outcome [16] | Potency [17] | Potency [18]

CN(C)Cc1cc(CN(C)C)c(O)c(CN(C)C)c1
inactive: Potency [1] | Potency [2] | Potency [3] | Potency [4] | Potency [5] | Potency [6] | Potency [7] | Potency [10] | outcome [12] | Potency [13] | outcome [16] | Potency [17] | Potency [18] | outcome [19]

Cc1cccc(Nc2cc(Cl)nc(SCC(=O)O)n2)c1C
inactive: Potency [1] | Potency [2] | Potency [3] | Potency [4] | Potency [5] | Potency [6] | Potency [7] | Potency [10] | Potency [11] | Potency [13] | outcome [16] | Potency [17] | Potency [18]

Cn1cnc2c1c(=O)[nH]c(=O)n2C
inactive: Potency [1] | Potency [2] | Potency [3] | Potency [4] | Potency [5] | Potency [7] | Potency [20] | Potency [10] | Potency [11] | Potency [13] | outcome [16] | Potency [17] | Potency [18]

CCOCCO
inactive: Potency [1] | Potency [2] | Potency [3] | Potency [4] | Potency [5] | Potency [6] | Potency [7] | Potency [10] | outcome [12] | Potency [13] | outcome [16] | Potency [17] | Potency [18]

O=C(OCc1ccccc1)c1ccccc1
active: Potency [2] 14.2 µM and 11.2 µM and 9.77 µM
inactive: Potency [1] | Potency [3] | Potency [4] | Potency [5] | Potency [7] | Potency [8] | Potency [9] | Potency [10] | Potency [11] | outcome [12] | Potency [13] | Potency [14] | activity change, positive = activation ([15]; at 92.4 µM (top of the series)) 13.6% | outcome [16] | Potency [17] | Potency [18]

COc1cc(O)c(C(=O)c2ccccc2)cc1S(=O)(=O)O
inactive: Potency [1] | Potency [2] | Potency [3] | Potency [4] | Potency [5] | Potency [6] | Potency [7] | Potency [20] | Potency [10] | outcome [12] | Potency [13] | outcome [16] | Potency [17] | Potency [18] | outcome [19]
